An excerpt weighted towards active compounds, which were near 7.3% of everything screened.
ELG1 genotox – genotoxicity induction in ELG1-luciferase HEK293T cells; HEK293T ELG1-luciferase reporter, luminescence, 16 h; 330,000 compounds, 1.3% hits; Potency, µM (series often up to 46 µM), for the others: at the top dose activity change, positive = activation, hits mostly activators; further: % of control where 0% means no effect; nearly all actives have a fitted effect of over 60% in size
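Step 1: seed 2,000 HEK293T ELG1-luciferase cells per well. Step 2: add compound or DMSO, incubate 16 hr at 37 °C. Step 3: ONE-Glo, 30 min at room temperature, read luminescence.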
FLuc counter – counter-screen for miR-21 project: firefly luciferase inhibitors or activators | P08659 | purified FLuc, Km substrates, luminescence inhibition | Potency, µM (titrated, usually from 57.5 µM), inactives show at the top dose activity change, negative = inhibition, hits mostly inhibitors | 360,000 compounds, 6.9% hits | AID 588342;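 further: plate controls were vehicle for no effect and reference inhibitor for full effect; nearly all actives have a fitted effect of over 55% in size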
Target sequence (P08659 whole entry, looked up): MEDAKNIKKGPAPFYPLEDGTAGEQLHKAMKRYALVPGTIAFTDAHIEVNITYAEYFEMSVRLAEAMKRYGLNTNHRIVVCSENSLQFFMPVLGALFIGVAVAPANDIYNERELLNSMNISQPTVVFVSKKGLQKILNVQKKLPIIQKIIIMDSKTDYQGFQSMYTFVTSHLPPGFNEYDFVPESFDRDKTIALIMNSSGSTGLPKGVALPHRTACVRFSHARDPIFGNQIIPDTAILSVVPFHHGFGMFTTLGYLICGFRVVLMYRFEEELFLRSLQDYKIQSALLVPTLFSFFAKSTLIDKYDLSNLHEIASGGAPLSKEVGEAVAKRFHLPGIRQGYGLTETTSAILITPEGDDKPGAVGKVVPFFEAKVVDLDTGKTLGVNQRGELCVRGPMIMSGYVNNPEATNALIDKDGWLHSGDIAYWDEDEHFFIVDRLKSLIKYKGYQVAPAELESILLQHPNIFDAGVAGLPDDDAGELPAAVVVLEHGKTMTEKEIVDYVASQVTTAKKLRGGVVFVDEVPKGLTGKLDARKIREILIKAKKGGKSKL
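Purified P. pyralis luciferase (10nM final) with 10uM D-luciferin and 10uM ATP (Km levels) in 50mM Tris acetate pH 7.5, 10mM Mg acetate, 0.01% Tween-20, 0.05% BSA; qHTS 6-point titration, ~60 µM downward; luminescence read.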
Rab9 prom act – activates the Rab9 promoter. Huh7 Rab9 promoter-luciferase reporter, luminescence, 24 h. Potency, µM (series often up to 9.22 µM), for inactives: at the top dose activation, negative = inhibition, usual class: activators. 320,000 compounds, 2.8% hits; further: % of control where 0% means no effect; nearly all actives have a fitted effect of over 60% in size
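Huh7 cells stably carrying a Rab9 promoter-luciferase reporter, 1500 cells per well in OP-MEM I with 10% FBS, treated with compound 24 hours at 37C. Luciferase activity read by luminescence after 10 minutes with Amplite reagent.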
NPC1 promoter act – activators of NPC1 promoter; Huh7 NPC1 promoter luciferase reporter, 24 h; Potency, µM (doses to about 9.22 µM), for inactives: top-dose activation, most hits filed as activators; 320,000 compounds, 2.4% hits; further: % of control where 0% means no effect; nearly all actives have a fitted effect of over 60% in size
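Huh7 cells stably carrying NPC1 promoter–luciferase, plated in Opti-MEM with 10% FBS for 2 h, were exposed to compound in DMSO for 24 h at 37 °C; luciferase reagent was added for 10 min and luminescence read.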
SMN2 splice enh – SMN2 splice variant enhancement. HEK293 SMN2-luciferase splicing reporter, luminescence, 30-36 h. Potency, µM (doses to about 46.1 µM), without a hit: at the highest dose activity change, positive = activation, most hits filed as activators. 210,000 compounds, 2.8% hits. AID 1458; further: % of control where 0% means no effect; nearly all actives have a fitted effect of over 55% in size
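HEK293 cells carry an SMN2 […]–luciferase reporter in which exon 7 inclusion puts luciferase in frame. Cells were plated 10-12 h before compound addition, then incubated 30-36 h at 37C. ONE-Glo luminescence was read; sodium butyrate at 4.5 mM final served as control.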
Luc counter – Kinase-Glo luciferase inhibition (counter-screen). 200,000 compounds, 0.28% hits. Kinase-Glo luciferase, ATP luminescence, 8 min. Potency, µM (doses to about 38.3 µM), without a hit: at the highest dose activity change, negative = inhibition, usual class: inhibitors. Q27757; further: on the % scale 0 is the no-effect control and ±100 the full control effect; nearly all actives have a fitted effect of over 60% in size
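Inhibition of Kinase-Glo luciferase light generation was assessed at 10 uM ATP in pH 7.2 imidazole buffer, with luminescence measured after eight minutes at ambient temperature.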
Starred values were filed as active, the others as inactive; ? = inconclusive; nt = no result shown; [ ] = remark or other dose. The call rests on the fitted dose curve; in most records, active means well fitted curve in the direction sought with a large enough effect; inconclusive means small, poorly fitted or top-dose-only effect, or another doubt; inactive means no such curve, though single readings can be large; an effect the other way counts as inactive or inconclusive. Potency means the concentration at half of the fitted maximal effect.

SMILES	ELG1 genotox	FLuc counter	Rab9 prom act	NPC1 promoter act	SMN2 splice enh	Luc counter
Cc1cccc(NC(=S)NC(=O)/C=C/c2ccccc2)n1	5%	-2%	2.5µM*	?	12%	0%
COC(=O)C(C(C)=O)C(NC(=O)OC(C)(C)C)c1ccccc1 (configuration not stated)	nt	nt	nt	nt	5%	0%
COc1ccc(OC)c(Nc2ncnc3c2cnn3-c2ccc(C)cc2)c1	nt	-15%	nt	nt	nt	nt
Cc1c(C)n(Cc2ccccc2)c2ccc(C(=O)OCCN(C)C)cc12	1%	21µM*	-12%	1%	nt	0%
CC(=O)N1CCc2c(sc3c2c(=O)n(-c2cc(Cl)ccc2C)c(=O)n3C)C1	nt	-6%	nt	nt	3%	nt
COc1ccc(Nc2cc(C(=O)N3CCc4ccccc4C3)c3ccccc3n2)c(OC)c1	-19%	15µM*	-1%	-1%	-9%	-3%
CCc1ccccc1NC(=O)c1cc(S(=O)(=O)N2CCCc3ccccc32)ccc1F	nt	5%	nt	nt	nt	nt
O=S(O)O.O=S(O)O.[Co].[NH2-].[NH2-].[NH2-].[NH2-]	nt	nt	nt	nt	-3%[9.22 µM]	-1%[7.66 µM]
C/C(=N\Nc1nccnc1Cl)c1ccc(Br)cc1	7%	?	17%	?	nt	nt
N/C(=N\OC(=O)c1ccncc1)c1cccc([N+](=O)[O-])c1	17%	?	20%	18%	nt	nt
COc1ccc(Nc2cc(C(=O)NCCCN3CCOCC3)c3ccccc3n2)cc1	-5%	?	-1%	-2%	nt	nt
CC(C)(C)n1cnc2cc(NC(=O)c3ccc(Cl)cc3)ccc21	2.9µM*	4.8µM*	0.5µM*	0.56µM*	nt	nt
CCCCNc1ncnc2c1cnn2Cc1ccc(Cl)cc1	-8%	-2%	-4%	-16%	nt	nt
O=c1[nH]c2ccccc2c2nc3ccccn3c12	?	17µM*	?	?	14%	-16%
Cc1occc1C(=O)Nc1sc2c(c1C(N)=O)CCCCC2	10µM*	2.7µM*	?	?	?	-1%
COc1cc(NC(=O)C2CCN(C(=O)c3sc4nc[nH]c(=O)c4c3C)CC2)cc(OC)c1OC	nt	-1%	nt	nt	nt	nt
O=C(c1ccccc1)C1O[C@H]1c1ccccc1 (some centres not stated)	nt	nt	nt	nt	0%	0%
Cc1cccc(NC(=S)NCc2ccccn2)c1	1%	3%	-7%	-2%	19%	-1%
COc1ccccc1CNC(=O)c1cc2c(-c3ccc(Cl)cc3)nn(C)c2s1	nt	-7%	nt	nt	5%	nt
COc1ccc(CCNC(=O)Cn2c(-c3ccc(F)cc3)cc(C(C)=O)c2C)cc1OC	nt	-5%	nt	nt	nt	nt
CCN(CC)c1ccc(C(=O)OCC(=O)Nc2sccc2C#N)cc1	?	12µM*	2.8µM*	3.2µM*	10µM*	5%
CC(=O)N1c2ccc(S(=O)(=O)NCC3CCC(C(=O)Nc4cccc(C)c4C)CC3)cc2CC1C (configuration not stated)	nt	4%	nt	nt	nt	nt
CC(=O)Nc1ccc(-c2csc(NNC(=O)c3ccc(C)cc3)n2)cc1	-6%	2%	-3%	-4%	-17%	0%
COc1ccc(NC(=O)CN(c2ccccc2)S(=O)(=O)N(C)C)cc1OC	-7%	2%	-1%	2%	1µM*	2%
C#CCn1cccc(C(=O)Nc2ccc(OC)cc2)c1=O	14%	19µM*	19%[1.84 µM]	29%	nt	nt
SMILES	ELG1 genotox	FLuc counter	Rab9 prom act	NPC1 promoter act	SMN2 splice enh	Luc counter
CC(C)CCn1c(SCc2ccc(F)cc2Cl)nc2ccsc2c1=O	nt	-2%	nt	nt	nt	nt
O=C(Oc1ccc2c(c1)O/C(=C\c1ccncc1)C2=O)c1cccs1	-1%	-18%	-1%	1%	nt	nt
O=C(NCc1ccco1)c1ccccc1	-5%	0%	0%	0%	nt	nt
Nc1nc(-c2ccc(-c3ccccc3)cc2)cs1	?	2.4µM*	0.4µM*	0.79µM*	0.5µM*	-17%
CCN(CC)c1ccc(NC(=S)NC(=O)c2ccco2)cc1	?	15µM*	1.6µM*	?	7.9µM*	1%
COc1ccc(Cl)cc1NC(=O)CN(C)C(=O)CCSc1ccc(C)cc1	0%	19µM*	-8%	1%	nt	nt
O=C(NCc1cccs1)c1cc2ccccc2o1	15%	19µM*	4%	23%	7%	8%
C/C(=N\NC(=O)c1ccc(N/N=C(\C)c2ccc(O)cc2)cc1)c1ccc(O)cc1	0%	4.8µM*	?	?	nt	nt
CCC(C)NC(=O)Cn1c(=O)n(Cc2ccc(C(=O)NCc3ccc(C)cc3)cc2)c(=O)c2ccccc21 (configuration not stated)	nt	5%	nt	nt	7%	nt
c1ccc(-c2nc(-c3nccc4ccccc34)oc2-c2ccccc2)cc1	?	6µM*	3.2µM*	?	nt	nt
COc1ccc(NC2=C(Cl)C(=O)N(CCc3ccccc3)C2=O)cc1	8%	2.7µM*	0%	6%	16µM*	0%
Cc1cccc(OCc2nnc(NC(=O)c3cccs3)s2)c1	3%	5%	-1%	-2%	-20%	-2%
CSc1ccccc1C(=O)Nc1nc2ccccc2c(=O)[nH]1	6%	19µM*	2.8µM*	24%	nt	nt
CCN(CC)CC(=O)Nc1ccc2c(c1)Nc1ccccc1CC2	0%	12µM*	?	18%	-2%	0%
Cc1ccc(Nc2nnc(SCC(=O)NCCN3C(=O)CSC3=O)s2)cc1	12%	8.5µM*	11%	2%	?	-19%
Cc1oc(/N=C/c2ccc(Cl)cc2)c(C#N)c1C	-1%	11µM*	-12%	9%	21%	-3%
O=C(N/N=C/c1cccnc1)c1cc2ccccc2o1	3%	?	-3%	6%	-13%	2%
Nc1ccc2nc(SCc3cccc(F)c3)sc2c1	?	4.8µM*	4.5µM*	?	13µM*	0%
COc1ccc2c(c1OC)C(=O)N(c1cccc(NC(C)=O)c1)C2	?	11µM*	21%	14%	nt	nt
Nc1nc2nn(-c3ccccc3)nc2c(=O)[nH]1	?	4.8µM*	2.8µM*	2µM*	nt	nt
Cc1ccc(NC(=O)Cn2c(=O)n(Cc3ccccc3)c(=O)c3c2c2cc(C)ccc2n3C)cc1	nt	0%	nt	nt	nt	nt
O=C(NC1CCN(C(=O)Nc2cccc(F)c2)CC1)c1ccco1	5%	-2%	9%	3%	nt	nt
COc1cccc(NC(=O)Nc2cccc(C)n2)c1	11%	5.4µM*	?	2.2µM*	nt	nt
CC(C)Cn1cc(NC(=O)N2CCN(c3cccc(Cl)c3)CC2)c2ccccc2c1=O	nt	3%	nt	nt	nt	nt

Source: PubChem
